Over roughly 2,900 compounds, “NF-kB SEAP reporter activity, fold change vs agonist alone” has its median near 0.99; the highest 2% begin near 2.6. For the sample, the highest values were picked, then their nearest neighbours and some compounds at random.

Test [1] has as its system RAW-Dual. Briefly: NF-kB SEAP reporter activity, fold change vs agonist alone; higher = enhanced NF-kB activity. Particulars: library stock concentration (final ~1000-fold dilution): 10 mM. The method, boiled down:
(§1)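 Cytotoxic wells were those whose IncuCyte confluency was below 70% of agonist controls in both mask sets. The cells were RAW-Dual macrophages at 50,000 cells/well in DMEM on 384-well plates, dosed with 50 nL of library stock by pin tool, stimulated with a PRR agonist 1 h later, and kept at 37 °C, 5% CO2 for 20 hours. IRF and NF-κB reporter activity, as fold change over agonist-alone wells, came from supernatant read by QuantiLuc luminescence and QuantiBlue absorbance, respectively.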

In test [2] the test system is RAW-Dual. Nature of the test: NF-kB SEAP reporter activity, fold change vs agonist alone; cytotoxicity flag (confluency mask): not cytotoxic; higher = enhanced NF-kB activity. The gist of the method:
as §1

In test [3] the test system is RAW-Dual. Briefly: NF-kB SEAP reporter activity, fold change vs agonist alone; cytotoxicity flag (confluency mask): cytotoxic (confluency <70% of control); higher = enhanced NF-kB activity. The gist of the method: as §1
The mark [4] stands for this setting: cytotoxicity flag (confluency mask): not cytotoxic, agonist: Imiquimod (TLR7) […].
Where [5] appears, read: cytotoxicity flag (confluency mask): not cytotoxic, agonist: MPLA (TLR4) […].
Setting [6] is: agonist: ODN 1826 (TLR9) 0.5 ug/mL.
[7] abbreviates: agonist: Pam2CSK4 (TLR2/6) 0.1 ug/mL.
The mark [8] stands for this setting: agonist: Pam3CSK4 (TLR2/1) 0.1 ug/mL.

Consider `CN(C)CCCNC(=O)c1ccc(-c2cc(O)c3ncccc3c2)cc1`, for which the “NF-kB SEAP reporter activity” value in the test on RAW-Dual [1] (setting [4]) worked out at 1.08; in the test with RAW-Dual [1] (setting [5]), 1.

For the molecule `CCOC(=O)NCCCC(=O)NCCc1ccccc1` (library stock concentration (final ~1000-fold dilution): 10 mM), the “NF-kB SEAP reporter activity” value with RAW-Dual [2] (agonist: LPS (TLR4) 0.1 ug/mL) was 1.31; with RAW-Dual [2] (setting [6]), 0.995; in the test with RAW-Dual [2] (setting [7]), 1.17; in the test with RAW-Dual [2] (setting [8]), 1.06.

Consider `CC(NCc1ccc(OCc2cccc(F)c2)cc1)C(N)=O.CS(=O)(=O)O` (stereo unspecified), for which the entries for the “NF-kB SEAP reporter activity” value in the test with RAW-Dual [1] (setting [4]) and in the test on RAW-Dual [1] (setting [5]) were 1.73 and 1.07, respectively.

`CC(NCc1ccc(OCc2cccc(F)c2)cc1)C(N)=O.CS(=O)(=O)O` (stereo unspecified) (library stock concentration (final ~1000-fold dilution): 10 mM): the “NF-kB SEAP reporter activity” value in the test with RAW-Dual [2] (agonist: LPS (TLR4) 0.1 ug/mL) came out at 1.08; in the test with RAW-Dual [2] (setting [6]) it was 1.17; in the test on RAW-Dual [2] (setting [7]), 0.813; with RAW-Dual [2] (setting [8]), 1.1.

As for `CCc1cnn2c(NCc3ccc[n+]([O-])c3)cc(N3CCCCC3CCO)nc12` (stereo unspecified) (library stock concentration (final ~1000-fold dilution): 10 mM), the “NF-kB SEAP reporter activity” value in the test on RAW-Dual [3] (agonist: LPS (TLR4) 0.1 ug/mL) came to 0.193; with RAW-Dual [3] (setting [6]), 0.198; in the test with RAW-Dual [3] (setting [7]) it was 0.0843; in the test with RAW-Dual [3] (setting [8]) it was 0.182.

Turning to `CCc1cnn2c(NCc3ccc[n+]([O-])c3)cc(N3CCCCC3CCO)nc12` (stereo unspecified), the “NF-kB SEAP reporter activity” value with RAW-Dual [1] (cytotoxicity flag (confluency mask): cytotoxic (confluency <70% of control), agonist: Imiquimod (TLR7) […]) came out at 0.308; in the test with RAW-Dual [1] (cytotoxicity flag (confluency mask): cytotoxic (confluency <70% of control), agonist: MPLA (TLR4) […]) it was 0.225.

Consider `Cc1cn(-c2cc(NC(=O)c3ccc(C)c(Nc4nccc(-c5cccnc5)n4)c3)cc(C(F)(F)F)c2)cn1.Cl` (library stock concentration (final ~1000-fold dilution): 10 mM), for which the “NF-kB SEAP reporter activity” value was 2.23 in the test with RAW-Dual [2] (agonist: LPS (TLR4) 0.1 ug/mL), 1.41 with RAW-Dual [2] (setting [6]), 0.403 in the test with RAW-Dual [2] (setting [7]) and 0.466 in the test with RAW-Dual [2] (setting [8]).

As to `Cc1cn(-c2cc(NC(=O)c3ccc(C)c(Nc4nccc(-c5cccnc5)n4)c3)cc(C(F)(F)F)c2)cn1.Cl`, in the test on RAW-Dual [1] (setting [5]), the “NF-kB SEAP reporter activity” value was 2.49.

Consider `Nc1nc(NC2CC2)c2ncn(C3C=CC(CO)C3)c2n1` (stereo unspecified) (library stock concentration (final ~1000-fold dilution): 10 mM), for which the “NF-kB SEAP reporter activity” value in the test with RAW-Dual [2] (agonist: LPS (TLR4) 0.1 ug/mL) was 1.05; with RAW-Dual [2] (setting [6]) it was 1.07; in the test with RAW-Dual [2] (setting [7]), 1.35; in the test on RAW-Dual [2] (setting [8]), 1.07.

Consider `Nc1nc(NC2CC2)c2ncn(C3C=CC(CO)C3)c2n1` (stereo unspecified), for which the “NF-kB SEAP reporter activity” value in the test on RAW-Dual [1] (setting [5]) was 1.16.

Turning to `CCN(CC)C(=O)C1(c2ccccc2)CC1CN.Cl` (stereo unspecified), the “NF-kB SEAP reporter activity” value with RAW-Dual [1] (setting [4]) was 1.02; in the test with RAW-Dual [1] (setting [5]) it was 1.1.

Turning to `CCN(CC)C(=O)C1(c2ccccc2)CC1CN.Cl` (stereo unspecified) (library stock concentration (final ~1000-fold dilution): 10 mM), the “NF-kB SEAP reporter activity” value with RAW-Dual [2] (agonist: LPS (TLR4) 0.1 ug/mL) came out at 0.999; in the test on RAW-Dual [2] (setting [6]) it was 0.858; in the test on RAW-Dual [2] (setting [7]) it was 0.856; with RAW-Dual [2] (setting [8]), 1.18.

Take `CC(=O)O.NCc1ccc(S(N)(=O)=O)cc1`: the “NF-kB SEAP reporter activity” value with RAW-Dual [1] (setting [4]) is 1.17; with RAW-Dual [1] (setting [5]), 1.03.

For the molecule `CC(=O)O.NCc1ccc(S(N)(=O)=O)cc1` (library stock concentration (final ~1000-fold dilution): 10 mM), the “NF-kB SEAP reporter activity” value with RAW-Dual [2] (agonist: LPS (TLR4) 0.1 ug/mL) was 1.04; in the test with RAW-Dual [2] (setting [6]) it was 1.01; with RAW-Dual [2] (setting [7]), 0.927; in the test on RAW-Dual [2] (setting [8]), 1.23.

As to `CC1(C)CC(=O)c2c(C(F)(F)F)nn(-c3ccc(C(N)=O)c(NC4CCC(OC(=O)CN)CC4)c3)c2C1` (stereo unspecified), the “NF-kB SEAP reporter activity” value in the test on RAW-Dual [1] (setting [4]) was 0.916; in the test on RAW-Dual [1] (setting [5]), 0.907.

Regarding `CC1(C)CC(=O)c2c(C(F)(F)F)nn(-c3ccc(C(N)=O)c(NC4CCC(OC(=O)CN)CC4)c3)c2C1` (stereo unspecified) (library stock concentration (final ~1000-fold dilution): 10 mM), the “NF-kB SEAP reporter activity” value in the test on RAW-Dual [2] (agonist: LPS (TLR4) 0.1 ug/mL) was found to be 0.226; in the test with RAW-Dual [2] (setting [6]) it was 0.929; with RAW-Dual [2] (setting [7]) it was 0.113; in the test on RAW-Dual [2] (setting [8]), 0.234.

For `CC#CC(=O)N1CCC(n2c(=O)n(-c3ccc(Oc4ccccc4)cc3)c3c(N)ncnc32)C1.Cl` (stereo unspecified) (library stock concentration (final ~1000-fold dilution): 10 mM), the “NF-kB SEAP reporter activity” value was 0.647 with RAW-Dual [2] (agonist: LPS (TLR4) 0.1 ug/mL), 0.662 in the test on RAW-Dual [2] (setting [6]), 0.378 with RAW-Dual [2] (setting [7]) and 0.517 in the test on RAW-Dual [2] (setting [8]).

As for `CC#CC(=O)N1CCC(n2c(=O)n(-c3ccc(Oc4ccccc4)cc3)c3c(N)ncnc32)C1.Cl` (stereo unspecified), the results for the “NF-kB SEAP reporter activity” value in the test on RAW-Dual [1] (setting [4]) and in the test with RAW-Dual [1] (setting [5]) were 0.734 and 0.814, respectively.

Regarding `CCOC(=O)C=P(c1ccccc1)(c1ccccc1)c1ccccc1` (library stock concentration (final ~1000-fold dilution): 10 mM), the “NF-kB SEAP reporter activity” value in the test on RAW-Dual [2] (agonist: LPS (TLR4) 0.1 ug/mL) was 0.964; with RAW-Dual [2] (setting [6]), 0.875; in the test with RAW-Dual [2] (setting [7]) it was 0.894; in the test with RAW-Dual [2] (setting [8]), 0.912.

In the case of `CCOC(=O)C=P(c1ccccc1)(c1ccccc1)c1ccccc1`, the “NF-kB SEAP reporter activity” value was found to be 0.715 with RAW-Dual [1] (setting [4]) and 1.05 with RAW-Dual [1] (setting [5]).

Turning to `O=C(NCC(O)CN1CCc2ccccc2C1)c1ccnc(NC2CCC2)c1` (stereo unspecified) (library stock concentration (final ~1000-fold dilution): 10 mM), the “NF-kB SEAP reporter activity” value in the test with RAW-Dual [2] (agonist: LPS (TLR4) 0.1 ug/mL) worked out at 0.908; in the test on RAW-Dual [2] (setting [6]), 0.581; in the test with RAW-Dual [2] (setting [7]), 1.03; in the test on RAW-Dual [2] (setting [8]) it was 0.884.

Take `O=C(NCC(O)CN1CCc2ccccc2C1)c1ccnc(NC2CCC2)c1` (stereo unspecified): the “NF-kB SEAP reporter activity” value amounted to 0.885 in the test on RAW-Dual [1] (setting [4]) and 0.997 in the test with RAW-Dual [1] (setting [5]).

Turning to `CN(c1ncccc1CNc1nc(Nc2ccc3c(c2)CC(=O)N3)ncc1C(F)(F)F)S(C)(=O)=O.O=S(=O)(O)c1ccccc1` (library stock concentration (final ~1000-fold dilution): 10 mM), the “NF-kB SEAP reporter activity” value was 0.207 in the test with RAW-Dual [2] (agonist: LPS (TLR4) 0.1 ug/mL), 0.982 in the test with RAW-Dual [2] (setting [6]), 0.147 with RAW-Dual [2] (setting [7]) and 0.882 in the test on RAW-Dual [2] (setting [8]).

`CN(c1ncccc1CNc1nc(Nc2ccc3c(c2)CC(=O)N3)ncc1C(F)(F)F)S(C)(=O)=O.O=S(=O)(O)c1ccccc1`: the “NF-kB SEAP reporter activity” value in the test with RAW-Dual [1] (setting [4]) was found to be 1.02; with RAW-Dual [1] (setting [5]), 0.953.

With `CC(C)(F)CC(NC(c1ccc(-c2ccc(S(C)(=O)=O)cc2)cc1)C(F)(F)F)C(=O)NC1(C#N)CC1` (stereo unspecified) (library stock concentration (final ~1000-fold dilution): 10 mM), the “NF-kB SEAP reporter activity” value in the test on RAW-Dual [2] (agonist: LPS (TLR4) 0.1 ug/mL) came out at 0.968; in the test on RAW-Dual [2] (setting [6]) it was 1.15; with RAW-Dual [2] (setting [7]), 0.937; with RAW-Dual [2] (setting [8]), 0.97.

Consider `CC(C)(F)CC(NC(c1ccc(-c2ccc(S(C)(=O)=O)cc2)cc1)C(F)(F)F)C(=O)NC1(C#N)CC1` (stereo unspecified), for which the “NF-kB SEAP reporter activity” value with RAW-Dual [1] (setting [4]) was determined as 0.932; in the test on RAW-Dual [1] (setting [5]), 1.02.

Source of the values: the supplement of paper PMC10037445.
